About 83,000 compounds went through this panel and 20% of them were active in at least one assay; those are over-represented in the sample as a whole.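 Assay: single dose, 48 h. Readout: percent growth (0 = no net growth; negative = cell death). Active: <10.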 Active and inactive are the calls of the source.
Legend:
Assay in all cases: NCI-60 one-dose screen, 48 h (100 = growth as untreated, 0 = no growth, -100 = all killed)
Conditions in all cases: 10 µM unless noted
[1] = tested on: SK-MEL-2 melanoma
[2] = tested on: EKVX NSCLC
[3] = tested on: SN12C renal
[4] = tested on: UO-31 renal
[5] = tested on: TK-10 renal
[6] = tested on: ACHN renal
[7] = tested on: CAKI-1 renal
[8] = tested on: A498 renal
[9] = tested on: CCRF-CEM leukemia
[10] = tested on: MOLT-4 leukemia

Measured: growth

CN1CCN(CCCOc2ccc3ncnc(Nc4ccc(OCc5cccc(F)c5)c(Cl)c4)c3c2)CC1
inactive: [2] 30.7% | [8] 26.1%
active: [1] -40.1% | [3] 3.1% | [4] -4.76% | [5] -18% | [6] -50.7% | [7] -62.5% | [9] 2.72% | [10] -12.8%

C[C@@H]1CN(c2nc3c(cc2F)c(=O)c(C(=O)O)cn3C(C)(C)C)C[C@H](C)N1
active: [7] -7.72%
inactive: [1] 97.1% | [2] 104% | [3] 104% | [4] 94.2% | [5] 102% | [6] 99.8% | [9] 102% | [10] 101%

O=C(Nc1ccc(Cl)cc1)Nc1ccccc1CNc1nc(Nc2ccc(OCCN3CCCC3)cc2)ncc1Cl
active: [4] -6.76% | [5] -51.5% | [6] -54.4% | [7] 5.67% | [9] 4.29% | [10] -13.4%
inactive: [1] 102% | [2] 33.7% | [3] 93.2% | [8] 75.6%

CCN(CC)CCSc1ncnc2c1cnn2-c1ccc(S(N)(=O)=O)cc1
active: [7] 7.74%
inactive: [1] 96.5% | [2] 86.8% | [3] 89.5% | [4] 87.7% | [5] 103% | [6] 92.2% | [8] 92% | [9] 88.4% | [10] 85.6%

COC(=O)Nc1ccc2ccc3c(NC(=O)OC)ccc4ccc1c2c43 (tested in a mixture with another compound)
inactive: [1] 52.8% | [2] 68.1% | [3] 68.4% | [4] 42.1% | [5] 85.9% | [6] 59% | [7] 50.7% | [9] 54.4% | [10] 35%

Fc1ccccc1C1c2ccccc2-c2nccn21 (stereo not drawn)
inactive: [1] 99.5% | [2] 96.1% | [3] 97.1% | [4] 93.7% | [5] 97.4% | [6] 112% | [7] 66.5% | [8] 90.9% | [9] 96.9% | [10] 87.4%

Cc1ccc(S(=O)(=O)NCCN2c3nc4ccccc4cc3Sc3cc4ccccc4nc32)cc1
active: [4] -32%
inactive: [1] 44.2% | [2] 70.3% | [3] 66% | [5] 84.5% | [6] 54.2% | [7] 92.5% | [8] 149% | [9] 93.7% | [10] 108%

N#CC1c2ccccc2C=CN1C(=O)N(c1ccccc1)c1ccccc1 (stereo not drawn)
inactive: [1] 88.2% | [2] 102% | [3] 76.1% | [4] 36.5% | [5] 32.1% | [6] 12.3%
active: [7] 2.37% | [9] 3.82% | [10] 3.19%

COc1ccc(C2CC(c3ccc4c(c3)OCO4)=NN2C=O)cc1 (stereo not drawn)
inactive: [1] 100% | [2] 91.7% | [3] 106% | [4] 87.4% | [5] 93.4% | [6] 103% | [7] 102% | [9] 93.9% | [10] 101%

O=c1c2c(=NCCCN3CCCC3)cc3c(=O)n(CCCN4CCCC4)c(=O)c4c(NCCCN5CCCC5)cc(c(O)n1CCCN1CCCC1)c2c4-3
inactive: [3] 10.3% | [5] 13.1% | [7] 14.4% | [9] 10.1% | [10] 16.5%
active: [1] 1.12% | [2] -17.2% | [4] -34.9% | [6] -31.2% | [8] -67.3%

COc1ccc2nc(NC(=O)CN3CCn4c(nnc4C(F)(F)F)C3)sc2c1
inactive: [1] 106% | [2] 73.1% | [3] 92.2% | [4] 80.6% | [5] 97.5% | [6] 90.7% | [7] 77.7% | [9] 86.5% | [10] 95.8%

CC1c2ccccc2-c2ccccc2N1C (stereo not drawn)
inactive: [1] 101% | [2] 124% | [3] 89.6% | [4] 70.7% | [5] 94.3% | [6] 103% | [7] 95.7% | [9] 101% | [10] 103%

CN(C)c1ncnc2c1ncn2C1CCCCO1 (stereo not drawn)
inactive: [1] 102% | [2] 102% | [3] 93.8% | [4] 73.2% | [5] 101% | [6] 104% | [7] 102% | [9] 94.9% | [10] 95.1%

O=[N+]([O-])c1ccc2[nH]cc(-c3c4ccccc4cc4[nH]c5ccc([N+](=O)[O-])cc5c34)c2c1
active: [1] 2.23% | [9] 7.25% | [10] 6.8%
inactive: [2] 39.4% | [3] 36.7% | [4] 13.2% | [5] 58.7% | [6] 15.4% | [7] 25.3%

NS(=O)(=O)c1ccc(-n2ncc3c(SCc4ccccc4)ncnc32)cc1
inactive: [1] 99.8% | [2] 107% | [3] 98.8% | [4] 98.5% | [5] 89.4% | [6] 98% | [7] 26.3% | [8] 111% | [10] 50.3%

O=C(N/N=C/c1cccc(O)c1)c1ccc(C(F)(F)F)nc1Nc1cccc(C(F)(F)F)c1
inactive: [1] 12.9% | [5] 15.6%
active: [2] 5.06% | [3] 7.08% | [4] -9.68% | [6] -6.85% | [7] -22% | [9] -38.3% | [10] -20.5%

O=C(Nc1ccccc1)P(=O)(O)c1ccccc1
inactive: [1] 118% | [2] 113% | [3] 92.1% | [4] 76.9% | [5] 107% | [6] 93.9% | [7] 117% | [9] 120% | [10] 95%

Nc1nc(Nc2ccccc2SSc2ccccc2Nc2nc(N)nc(-c3ccc(I)cc3)n2)nc(-c2ccc(I)cc2)n1
active: [4] -92.2%
inactive: [1] 103% | [2] 52.2% | [3] 23.4% | [5] 104% | [6] 19.2% | [7] 59.7% | [9] 50.3% | [10] 71.7%

CCOC(=O)c1cc2oc(/C=C/c3cc(=O)c4cc(Cl)ccc4o3)cc2[nH]1
inactive: [1] 82.1% | [2] 89.7% | [3] 62.4% | [4] 81.8% | [5] 113% | [6] 97.8% | [7] 79% | [9] 105% | [10] 88.9%

COc1cc(/C=N/OC(=O)Nc2ccccc2)cc(OC)c1OC
inactive: [1] 115% | [2] 117% | [3] 94.4% | [4] 69% | [5] 99% | [6] 107% | [7] 110% | [9] 98.1% | [10] 100%

O=C1OC2(c3ccccc31)c1ccccc1-c1ccccc12
inactive: [1] 65% | [2] 87.9% | [3] 90.4% | [4] 65.7% | [5] 82.7% | [6] 101% | [7] 62.3% | [8] 69.8% | [9] 72.4% | [10] 82.9%

Cc1ccc(C(NC(=O)c2ccccc2)c2ccc3cccnc3c2O)cc1 (stereo not drawn)
active: [4] -3.13% | [6] 8.26% | [7] 9.05% | [9] 5.39% | [10] 8.31%
inactive: [1] 18.5% | [2] 17.3% | [3] 14.1% | [5] 16% | [8] 24.9%

CCOC(=O)Nc1ccc2c3c(cccc13)-c1ccccc1-2
inactive: [1] 24.8% | [2] 48.4% | [3] 42.2% | [4] 21.1% | [5] 45.5% | [6] 50.6% | [7] 16.5% | [8] 76.2% | [9] 55.4% | [10] 36%

N#Cc1c(-c2ccccc2)cc(-c2ccccc2)n(CC(=O)O)c1=O
inactive: [1] 28% | [2] 81.4% | [3] 70% | [4] 68.9% | [5] 84.2% | [6] 76.1% | [7] 47.3% | [9] 56.3% | [10] 63.8%

CCOC(=O)C1=CCC(n2cc(C)c(=O)[nH]c2=O)O1 (stereo not drawn)
inactive: [1] 105% | [2] 104% | [3] 101% | [4] 96.9% | [5] 118% | [6] 103% | [7] 85.8% | [9] 98.8% | [10] 94.7%

C=C1CCC2C(C)(COC(=O)CC)C(OC(=O)CC)CCC2(C)C1C/C=C1/C(=O)OCC1OC(=O)CC (stereo not drawn)
inactive: [1] 19.1% | [2] 85.1% | [7] 19.2% | [8] 81.4%
active: [3] 0.261% | [4] -72.2% | [5] 1.32% | [6] -90.7% | [9] -25.5% | [10] -11%

COc1ccc2c(c1)c(CC(=O)[Se]C)c(C)n2C(=O)c1ccc(Cl)cc1
inactive: [1] 12.4% | [4] 14.7% | [6] 10.4% | [9] 13%
active: [2] -26.7% | [3] -4.23% | [5] -58.4% | [7] -35.1% | [10] 6.33%

COC(=O)C1(NC(=O)CNC(=O)OCc2ccccc2)CCCC1
inactive: [1] 102% | [2] 98.2% | [3] 95.4% | [4] 93.1% | [5] 99.9% | [6] 105% | [7] 100% | [8] 96.9% | [9] 101% | [10] 111%
